We go through 8 compounds from PubChem BioAssay (Tox21).

Experiment [1] can be described thus: qHTS assay to identify small molecule antagonists of the androgen receptor (AR) signaling pathway using the MDA cell line in the presence of 0.5 nM R1881 - cell viability counter screen (AID 1259242). Further: nearly all actives have a fitted effect of over 45% in size. The gist of the method:
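Steps: plate MDA-kb2 cells, rest 5 hr at 37C without CO2; pin in compounds in DMSO; add R1881 to 0.5 nM final; incubate 16 hr; add CellTiter-Fluor, 30 min; read fluorescence.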

Experiment [2] has as its target Estrogen receptor (Homo sapiens) (UniProt P03372). The experiment can be described thus: qHTS assay to identify small molecule antagonists of the estrogen receptor alpha (ER-alpha) signaling pathway using the BG1 cell line in the presence of 0.1 nM 17-beta-estradiol (AID 1259244). Further: nearly all actives have a fitted effect of over 50% in size. Further: potency means the concentration at half of the fitted maximal effect. The gist of the method: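 Antagonist mode: compounds in DMSO are pinned onto VM7Luc4E2 reporter cells, 0.1 nM final 17beta-estradiol is added, and after 22 h at 37C luciferase luminescence is measured with ONE-Glo.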
Background: qHTS replaces the single test concentration by a dilution series.

Experiment [3] in a line: qHTS assay to identify small molecule HDAC inhibitors (AID 1259364).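 Further: wild-type HCT-116 cells with endogenous class I/II HDAC activity; top concentration of the series differs between compounds; nearly all actives have a fitted effect of over 45% in size.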 The gist of the method:
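Cells (HCT-116, wild type) are seeded at 1,500 per well, incubated overnight, treated with compound in DMSO for 2 hr, then developed with HDAC-Glo I/II reagent for 30 min at room temperature.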

Experiment [4] in a line: qHTS assay to identify small molecule HDAC inhibitors - cell viability counter screen (AID 1259365). Further: series mostly up to about 92 µM; nearly all actives have a fitted effect of over 50% in size. The gist of the method: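 Counter screen in wild-type HCT-116 cells: compounds dissolved in DMSO are pin-transferred onto overnight-plated cells and left 2hr at 37C. ATP-based CellTiter-Glo luminescence then measures viable cells.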
The nature of experiment [5]: qHTS assay to identify small molecule agonists of the sonic hedgehog signaling (Shh) pathway - cell viability counter screen (AID 1259366). Further: nearly all actives have a fitted effect of over 50% in size. Further: potency means the concentration at half of the fitted maximal effect. The gist of the method: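 Cells are plated at 2,000 per well and left 4hr at 37C, 5% CO2 before compound addition. After 23hr of treatment, CellTiter-Fluor reagent is added for 1hr at 37C and fluorescence is measured.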
The nature of experiment [6]: qHTS assay to identify small molecule antagonists of the sonic hedgehog signaling (Shh) pathway - cell viability counter screen (AID 1259367). Further: nearly all actives have a fitted effect of over 55% in size. Further: potency means the concentration at half of the fitted maximal effect. The gist of the method:
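Viability was read by CellTiter-Fluor fluorescence in the same wells, reagent added 23 hr into compound treatment and incubated 1 hr at 37C. The 3T3 Gli1-Luc reporter cells (2,000/well) received conditioned medium after compound and ran 24 hr.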

Experiment [7] can be described thus: qHTS assay to identify small molecule agonists of the sonic hedgehog signaling (Shh) pathway (AID 1259368; calls by dose curve;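 further: NIH/3T3-derived 3T3Gli1-Luc cells carrying a stable Gli1-driven firefly luciferase reporter; series mostly up to about 92 µM; nearly all actives have a fitted effect of over 15% in size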). The gist of the method: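 Cells of a mouse NIH/3T3 clone stably expressing luciferase under the Gli1 transcriptional response element are exposed to test chemicals for 24 hr at 37 C. Pathway activation is detected as a rise in luminescence.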
Experiment [8] in a line: qHTS assay to identify small molecule agonists of the androgen receptor (AR) signaling pathway in the presence of an antagonist - cell viability counter screen (AID 1259379). Further: nearly all actives have a fitted effect of over 25% in size. Further: potency means the concentration at half of the fitted maximal effect. The gist of the method:
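Cytotoxicity is assessed by CellTiter-Fluor in MDA-kb2 cells carrying an MMTV-driven luciferase reporter. Cells receive 3.0uM nilutamide plus compounds at 15 concentrations and incubate 16 hr at 37C without CO2 before fluorescence reading.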

A short description of experiment [9]: qHTS assay to identify small molecule agonists of the estrogen receptor beta (ER-beta) signaling pathway - cell viability counter screen (AID 1259380). Further: nearly all actives have a fitted effect of over 30% in size. Further: potency means the concentration at half of the fitted maximal effect. The gist of the method:
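Cytotoxicity is measured in parallel with the reporter screen: after 16 hr compound exposure at 37C and a 2 hr LiveBLAzer step, CellTiter-Glo is added to the same ER-beta-UAS-bla HEK293T wells and luminescence read after 30 min.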

Experiment [10] is described as follows: qHTS assay to identify small molecule antagonists of the estrogen receptor beta (ER-beta) signaling pathway - cell viability counter screen (AID 1259382).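 Further: HEK293T cells carrying ER-beta-UAS-bla reporter stimulated with estradiol; series mostly up to about 92 µM; nearly all actives have a fitted effect of over 55% in size.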 The gist of the method:
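Cytotoxicity counter screen multiplexed with the beta-lactamase antagonist assay: GripTite HEK293T ER-beta-bla cells were treated 16 hr with test chemicals in the presence of 1nM 17-beta-estradiol, and viability was measured by CellTiter-Glo.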

In experiment [11] the target is Estrogen receptor (Homo sapiens) (UniProt P03372). In words: qHTS assay to identify small molecule agonists of the estrogen receptor alpha (ER-alpha) signaling pathway in the presence of an antagonist (AID 1259383; calls by dose curve; further: nearly all actives have a fitted effect of over 15% in size; further: potency means the concentration at half of the fitted maximal effect; on activation: top concentration of the series differs between compounds). The gist of the method: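 Agonist-mode confirmation in the presence of the ER antagonist ICI-182,780 at 10.0nM final. Breast-derived VM7Luc4E2 reporter cells were exposed to compounds for 22hr, and ERE-driven luciferase was quantified by luminescence.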
Chain of Estrogen receptor (Homo sapiens) (P03372 whole entry, looked up): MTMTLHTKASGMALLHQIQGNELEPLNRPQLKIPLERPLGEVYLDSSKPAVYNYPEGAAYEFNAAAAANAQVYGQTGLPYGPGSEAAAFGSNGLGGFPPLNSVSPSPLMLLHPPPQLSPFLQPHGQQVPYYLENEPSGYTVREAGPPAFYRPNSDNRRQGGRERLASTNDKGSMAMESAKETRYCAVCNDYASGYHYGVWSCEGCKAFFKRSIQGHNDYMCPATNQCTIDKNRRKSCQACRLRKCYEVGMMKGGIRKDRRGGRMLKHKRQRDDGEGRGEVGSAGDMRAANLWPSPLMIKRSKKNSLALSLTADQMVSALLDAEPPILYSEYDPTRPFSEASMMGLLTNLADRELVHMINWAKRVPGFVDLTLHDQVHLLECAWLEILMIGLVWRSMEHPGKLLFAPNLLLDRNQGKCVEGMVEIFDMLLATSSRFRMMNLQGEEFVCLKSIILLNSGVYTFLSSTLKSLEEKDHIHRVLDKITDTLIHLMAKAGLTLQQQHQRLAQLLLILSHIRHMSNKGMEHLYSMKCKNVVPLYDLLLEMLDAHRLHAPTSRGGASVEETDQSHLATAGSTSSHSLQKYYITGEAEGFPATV

Experiment [12] is described as follows: qHTS assay to identify small molecule agonists or antagonists of the thyroid stimulating hormone receptor (TSHR) signaling pathway - wild type cell line counter screen (AID 1259384; calls by dose curve). The gist of the method: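 Counter screen in untransfected Hek293: compounds (15-point titration, triplicate) plus phosphodiesterase inhibitor Ro20-1724 added after 18 h plating; 30 min RT. Intracellular cAMP via competitive d2/cryptate immunoassay, 1 h incubation.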

Experiment [13] deals with Thyrotropin receptor (Homo sapiens) (UniProt P16473). The experiment can be described thus: qHTS assay to identify small molecule antagonists of the thyroid stimulating hormone receptor (TSHR) signaling pathway (AID 1259385; calls by dose curve; further: nearly all actives have a fitted effect of over 20% in size; further: potency means the concentration at half of the fitted maximal effect). The gist of the method:
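Antagonist mode: compound-treated TSHR-expressing HEK293 cells were stimulated with 1.5 ng/mL TSH (final) in presence of Ro20-1724 for 30 min at RT. HTRF cAMP detection after 1 h; each compound tested at 15 concentrations, triplicate.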

The target in experiment [14] is Estrogen receptor beta (Homo sapiens) (UniProt Q92731). The experiment can be described thus: qHTS assay to identify small molecule agonists of the estrogen receptor beta (ER-beta) signaling pathway (AID 1259377; active means well fitted activation curve with a large enough effect in the signal ratio in the repeat runs, not every such curve was filed as active; the % refers to the signal ratio). The gist of the method: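 Agonist mode cell assay in GripTite HEK293T cells expressing an ER-beta fusion that drives beta-lactamase from an Upstream Activator Sequence; 16 hr compound exposure at 37C, then 2 h LiveBLAzer B/G FRET substrate at room temperature, fluorescence read-out.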
Chain of Estrogen receptor beta (Homo sapiens) (Q92731 whole entry, looked up, the tested form may be a part): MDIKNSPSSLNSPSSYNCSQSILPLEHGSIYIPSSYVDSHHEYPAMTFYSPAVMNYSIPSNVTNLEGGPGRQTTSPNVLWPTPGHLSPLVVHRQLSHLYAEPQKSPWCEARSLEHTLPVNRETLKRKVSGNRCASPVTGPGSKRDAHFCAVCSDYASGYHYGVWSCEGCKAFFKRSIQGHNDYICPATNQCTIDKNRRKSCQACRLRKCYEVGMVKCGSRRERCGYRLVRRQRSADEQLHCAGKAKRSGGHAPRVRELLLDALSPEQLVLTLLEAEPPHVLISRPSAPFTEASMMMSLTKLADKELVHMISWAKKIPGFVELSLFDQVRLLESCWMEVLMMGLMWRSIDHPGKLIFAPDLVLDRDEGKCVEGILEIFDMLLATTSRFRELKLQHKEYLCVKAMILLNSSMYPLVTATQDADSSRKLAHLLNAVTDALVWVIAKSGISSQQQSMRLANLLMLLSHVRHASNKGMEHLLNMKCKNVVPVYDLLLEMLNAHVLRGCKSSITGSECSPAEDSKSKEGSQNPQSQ

The target is the same in experiment [15]. The experiment can be described thus: qHTS assay to identify small molecule antagonists of the estrogen receptor beta (ER-beta) signaling pathway (AID 1259378; active means well fitted inhibition curve with a large enough effect in the signal ratio in the repeat runs, not every such curve was filed as active; the % refers to the signal ratio). The gist of the method: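 Antagonist mode: compounds added to beta-lactamase reporter HEK293T ER-beta-UAS cells stimulated with E2 (1nM final), 16 hr at 37C. LiveBLAzer B/G FRET substrate, 2 hours room temperature, fluorescence read-out.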

Experiment [16] can be described thus: qHTS assay to identify small molecule antagonists of the sonic hedgehog signaling (Shh) pathway (AID 1259369; calls by dose curve; further: nearly all actives have a fitted effect of over 45% in size; further: potency means the concentration at half of the fitted maximal effect). The gist of the method:
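Cells are plated and held 4hr at 37 C, compounds (DMSO) are pinned in, conditioned medium is added to stimulate the pathway, and after 24hr luciferase reagent is added for 30min before luminescence is read.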

Experiment [17] addresses Androgen receptor (Homo sapiens) (UniProt P10275). The experiment can be described thus: qHTS assay to identify small molecule antagonists of the androgen receptor (AR) signaling pathway using the MDA cell line in the presence of 0.5 nM R1881 (AID 1259243). Further: nearly all actives have a fitted effect of over 50% in size. The gist of the method:
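Stably transfected MDA-kb2 cells express luciferase from an MMTV promoter bearing both AR and GR response elements. Compounds plus 0.5 nM R1881 (final) were incubated 16 hr at 37C without CO2, then luminescence measured.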

For experiment [18] the target is unchanged. In words: qHTS assay to identify small molecule agonists of the androgen receptor (AR) signaling pathway in the presence of an antagonist (AID 1259381; calls by dose curve; further: nearly all actives have a fitted effect of over 15% in size). The gist of the method:
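Agonist-mode confirmation screen: human MDA-kb2 cells stably expressing luciferase under an MMTV promoter bearing AR and GR response elements, co-treated with 3.0uM nilutamide (final). Luminescence measured after 16hr compound incubation.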

A short description of experiment [19]: qHTS assay to identify small molecule phospholipidosis (PLD) inducers (AID 1259344; active means well fitted curve in the direction sought with a large enough effect; an effect the other way counts as inactive or inconclusive). The gist of the method:
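Phospholipid accumulation was scored by imaging: fixed, Hoechst-counterstained HepG2 cells stained with LipidTOX Red after 24 h compound exposure at 37 C. Read-outs were pit count and pit intensity per well or per cell, with amiodarone and DMSO controls.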

Records with an inconclusive call do not appear. The source made the active and inactive calls. Unless noted, the call rests on the fitted dose curve; in most records, active means well fitted curve in the direction sought with a large enough effect in the repeat runs; inconclusive means weak or mixed curves; inactive means no such curve, though single readings can be large; an effect the other way counts as inactive or inconclusive.

Chain of Thyrotropin receptor (Homo sapiens) (P16473 whole entry, looked up): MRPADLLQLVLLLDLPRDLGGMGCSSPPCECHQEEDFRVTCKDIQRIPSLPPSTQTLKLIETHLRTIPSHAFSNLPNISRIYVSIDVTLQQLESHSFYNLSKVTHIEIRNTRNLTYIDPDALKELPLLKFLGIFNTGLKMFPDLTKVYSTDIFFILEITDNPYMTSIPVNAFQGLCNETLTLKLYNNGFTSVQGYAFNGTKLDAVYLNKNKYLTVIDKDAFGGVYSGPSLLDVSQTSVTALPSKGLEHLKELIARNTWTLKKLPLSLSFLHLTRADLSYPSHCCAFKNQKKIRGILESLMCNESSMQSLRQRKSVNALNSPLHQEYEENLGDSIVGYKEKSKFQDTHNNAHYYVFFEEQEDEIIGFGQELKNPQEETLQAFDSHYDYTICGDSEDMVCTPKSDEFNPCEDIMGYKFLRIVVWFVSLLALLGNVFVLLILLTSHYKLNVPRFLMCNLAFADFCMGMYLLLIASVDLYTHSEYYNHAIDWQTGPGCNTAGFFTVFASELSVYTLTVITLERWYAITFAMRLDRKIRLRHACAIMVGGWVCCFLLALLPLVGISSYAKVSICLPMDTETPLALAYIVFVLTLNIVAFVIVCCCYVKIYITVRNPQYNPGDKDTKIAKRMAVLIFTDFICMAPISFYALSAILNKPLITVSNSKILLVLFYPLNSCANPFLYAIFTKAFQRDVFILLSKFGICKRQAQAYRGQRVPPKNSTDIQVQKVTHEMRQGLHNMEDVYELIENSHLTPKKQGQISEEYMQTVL
Chain of Androgen receptor (Homo sapiens) (P10275 whole entry, looked up): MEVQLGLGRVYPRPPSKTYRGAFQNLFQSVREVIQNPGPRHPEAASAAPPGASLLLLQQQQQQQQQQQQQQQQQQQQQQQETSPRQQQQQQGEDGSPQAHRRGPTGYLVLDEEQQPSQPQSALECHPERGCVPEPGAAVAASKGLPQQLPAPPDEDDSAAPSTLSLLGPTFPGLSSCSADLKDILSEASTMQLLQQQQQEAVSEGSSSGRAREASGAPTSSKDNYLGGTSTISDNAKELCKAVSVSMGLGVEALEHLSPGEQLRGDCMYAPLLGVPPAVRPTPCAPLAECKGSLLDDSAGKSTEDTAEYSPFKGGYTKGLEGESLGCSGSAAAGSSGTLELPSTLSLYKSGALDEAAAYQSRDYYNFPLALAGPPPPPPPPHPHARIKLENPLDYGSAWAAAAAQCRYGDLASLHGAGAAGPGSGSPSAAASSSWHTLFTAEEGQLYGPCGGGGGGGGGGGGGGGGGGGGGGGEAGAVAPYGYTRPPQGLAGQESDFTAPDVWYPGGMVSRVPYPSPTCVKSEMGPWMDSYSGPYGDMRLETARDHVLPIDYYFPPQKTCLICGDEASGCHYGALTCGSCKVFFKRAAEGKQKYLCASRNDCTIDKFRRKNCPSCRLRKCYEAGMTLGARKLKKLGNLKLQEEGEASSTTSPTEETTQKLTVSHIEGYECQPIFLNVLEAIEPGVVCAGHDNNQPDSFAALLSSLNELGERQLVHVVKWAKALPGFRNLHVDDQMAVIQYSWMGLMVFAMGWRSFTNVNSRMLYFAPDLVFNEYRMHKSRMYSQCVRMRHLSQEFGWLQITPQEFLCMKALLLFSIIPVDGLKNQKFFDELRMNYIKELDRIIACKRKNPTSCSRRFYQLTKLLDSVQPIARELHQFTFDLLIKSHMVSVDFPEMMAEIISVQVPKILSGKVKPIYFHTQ

In the case of `C[C@@H](Oc1ccc(Cl)cc1Cl)C(=O)O`, the Potency result in [1], in experiment [2], in experiment [3], in experiment [4], in [5] and in [6] was “inactive” each time. Also, the Potency result in experiment [7], in experiment [8], in [9], in experiment [10], in [11] and in experiment [13] was “inactive” in each case. The result in [12] was inactive.

For `CC(C)OC(=S)S`, the Potency entry in experiment [1], in experiment [2], in experiment [3], in [4], in experiment [7] and in [14] was “inactive” in each case. Besides, the Potency entry in [8], in experiment [9], in experiment [10], in experiment [11] and in experiment [13] was “inactive” throughout. Also, the Potency in experiment [5] is 30.6 µM (active); in [6], 61.1 µM (active). Besides, in experiment [12], the compound was called inactive.

Consider `CC(C)(COCC1CO1)COCC1CO1` (stereo not given), for which the Potency result in experiment [1], in [2], in experiment [3], in [4], in experiment [5] and in [6] was “inactive” throughout. For the same compound, the Potency result in experiment [7], in experiment [14], in experiment [15], in experiment [8], in [9] and in experiment [10] was “inactive” throughout. Further, the Potency result in experiment [11] was “inactive”. Besides, the result in experiment [12] was inactive.

Take `COc1cc(C=O)cc2c1[C@H](COC(N)=O)[C@]1(OC(C)=O)ON2C[C@H]2[C@@H]1N2C(C)=O`: the Potency entry in experiment [1], in experiment [3], in experiment [4], in experiment [7], in experiment [9] and in [10] was “inactive” each time. The Potency result in [11] and in experiment [13] was “inactive” each time. For the same compound, the Potency in experiment [2] is 0.154 µM (active); in [5], 6.11 µM (active); in experiment [8], 27.3 µM (active). Besides, the compound was called inactive in experiment [12].

For the compound `N#CCc1ccc(Cl)cc1`, the Potency result in experiment [1], in [2], in experiment [3], in experiment [4], in [5] and in experiment [6] was “inactive” in each case. For the same compound, the Potency result in [7], in experiment [16], in experiment [14], in experiment [15], in experiment [8] and in [9] was “inactive” throughout. Also, the Potency entry in experiment [10] and in experiment [11] was “inactive” in each case.

In the case of `N#CCCC(Br)(C#N)CBr` (stereo not given), the Potency result in experiment [1], in experiment [2], in experiment [3], in experiment [4], in [7] and in experiment [14] was “inactive” in each case. In addition, in experiment [11], the Potency entry was “inactive”. The Potency in experiment [5] was 27.3 µM (active); in experiment [6], 27.3 µM (active); in experiment [16] it was 21.7 µM (active); in experiment [9], 43.3 µM (active); in experiment [13] it was 54.5 µM (active). For the same compound, the outcome in experiment [12] was inactive.

In the case of `Nc1c(Oc2ccccc2)cc(O)c2c1C(=O)c1ccccc1C2=O`, the Potency result in experiment [1], in experiment [17], in [2], in experiment [3], in [5] and in experiment [9] was “inactive” in each case. In addition, the Potency entry in [18] and in experiment [10] was “inactive” each time. In addition, in experiment [11], the Potency was 1.88 µM (active).

On to `COc1ccc(OC)c(CC(C)N)c1` (stereo not given), for which the Potency entry in experiment [1], in experiment [2], in experiment [19], in experiment [3], in experiment [4] and in [5] was “inactive” each time. The Potency result in [6], in [7], in [14], in experiment [15], in [8] and in experiment [9] was “inactive” each time. Besides, the Potency result in experiment [10], in [11] and in [13] was “inactive” in each case. Also, the outcome in [12] was inactive.
